The supplement of paper PMC4466140

Tests used:
Assay in all cases: SPOT peptide array binding signal intensity (averaged, normalized) (arbitrary units (background-subtracted, floor 0; scale differs between SH3 domains)); higher = stronger binding of the SH3 domain to the peptide
SpBzz1-D2 = target: SpBzz1-D2
Summary of the method: (§1)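 Four yeast species supplied the SH3 domains, which were expressed as GST fusions in E. coli BL21(DE3) and purified on glutathione Sepharose. Incubation with cellulose membranes carrying synthetic 15-mer peptides, cysteines exchanged for serines, ran overnight at 4°C at 10 μg/ml in TBS-based blocking buffer. Binding signal is reported as normalized, background-subtracted spot intensity averaged over replicates, in arbitrary units not shared between domains.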

SpCyk3 = target: SpCyk3
Summary of the method: as §1

SpHof1 = target: SpHof1
Summary of the method: as §1

SpHof1-2 = target: SpHof1-2
Summary of the method: as §1

SpHof1-3 = target: SpHof1-3
Summary of the method: as §1

SpHse1 = target: SpHse1
Summary of the method: as §1

SpLsb1 = target: SpLsb1
Summary of the method: as §1

SpLsb4 = target: SpLsb4
Summary of the method: as §1

SpMyo1 = target: SpMyo1
Summary of the method: as §1

SpNbp2 = target: SpNbp2
Summary of the method: as §1

SpPex13 = target: SpPex13
Summary of the method: as §1

SpRvs167 = target: SpRvs167
Summary of the method: as §1

SpSla1-D1-D2 = target: SpSla1-D1-D2
Summary of the method: as §1

SpSla1-D3 = target: SpSla1-D3
Summary of the method: as §1

AgAbp1 = target: AgAbp1
Summary of the method: as §1

AgBbc1 = target: AgBbc1
Summary of the method: as §1

AgBem1-D1 = target: AgBem1-D1
Summary of the method: as §1

AgBzz1-D1 = target: AgBzz1-D1
Summary of the method: as §1

AgBzz1-D2 = target: AgBzz1-D2
Summary of the method: as §1

AgCyk3 = target: AgCyk3
Summary of the method: as §1

AgFus1 = target: AgFus1
Summary of the method: as §1

AgHof1 = target: AgHof1
Summary of the method: as §1

AgHse1 = target: AgHse1
Summary of the method: as §1

AgLsb1 = target: AgLsb1
Summary of the method: as §1

AgLsb4 = target: AgLsb4
Summary of the method: as §1

AgMyo5 = target: AgMyo5
Summary of the method: as §1

AgNbp2 = target: AgNbp2
Summary of the method: as §1

AgRvs167 = target: AgRvs167
Summary of the method: as §1

AgSho1 = target: AgSho1
Summary of the method: as §1

AgSla1-D1-D2 = target: AgSla1-D1-D2
Summary of the method: as §1

AgSla1-D3 = target: AgSla1-D3
Summary of the method: as §1

CaAbp1-D1 = target: CaAbp1-D1
Summary of the method: as §1

CaAbp1-D2 = target: CaAbp1-D2
Summary of the method: as §1

CaBbc1 = target: CaBbc1
Summary of the method: as §1

CaBem1-D1 = target: CaBem1-D1
Summary of the method: as §1

CaBzz1-D1 = target: CaBzz1-D1
Summary of the method: as §1

CaBzz1-D2 = target: CaBzz1-D2
Summary of the method: as §1

CaCyk3 = target: CaCyk3
Summary of the method: as §1

CaFus1 = target: CaFus1
Summary of the method: as §1

CaHof1 = target: CaHof1
Summary of the method: as §1

CaHse1 = target: CaHse1
Summary of the method: as §1

CaLsb1 = target: CaLsb1
Summary of the method: as §1

CaLsb4 = target: CaLsb4
Summary of the method: as §1

CaMyo5 = target: CaMyo5
Summary of the method: as §1

CaNbp2 = target: CaNbp2
Summary of the method: as §1

CaRvs167 = target: CaRvs167
Summary of the method: as §1

CaRvs167-3 = target: CaRvs167-3
Summary of the method: as §1

CaSho1 = target: CaSho1
Summary of the method: as §1

CaSla1-D1-D2 = target: CaSla1-D1-D2
Summary of the method: as §1

CaSla1-D3 = target: CaSla1-D3
Summary of the method: as §1

ScAbp1 = target: ScAbp1
Summary of the method: as §1

ScBbc1 = target: ScBbc1
Summary of the method: as §1

ScBem1-D1 = target: ScBem1-D1
Summary of the method: as §1

ScBzz1-D1 = target: ScBzz1-D1
Summary of the method: as §1

ScBzz1-D2 = target: ScBzz1-D2
Summary of the method: as §1

ScCyk3 = target: ScCyk3
Summary of the method: as §1

ScFus1 = target: ScFus1
Summary of the method: as §1

ScHof1 = target: ScHof1
Summary of the method: as §1

ScHse1 = target: ScHse1
Summary of the method: as §1

ScLsb1 = target: ScLsb1
Summary of the method: as §1

ScLsb2 = target: ScLsb2
Summary of the method: as §1

ScLsb3 = target: ScLsb3
Summary of the method: as §1

ScLsb4 = target: ScLsb4
Summary of the method: as §1

ScMyo3 = target: ScMyo3
Summary of the method: as §1

ScMyo5 = target: ScMyo5
Summary of the method: as §1

ScNbp2 = target: ScNbp2
Summary of the method: as §1

ScPex13 = target: ScPex13
Summary of the method: as §1

ScRvs167 = target: ScRvs167
Summary of the method: as §1

ScSho1 = target: ScSho1
Summary of the method: as §1

ScSla1-D1-D2 = target: ScSla1-D1-D2
Summary of the method: as §1

ScSla1-D3 = target: ScSla1-D3
Summary of the method: as §1

SpAbp1-D1 = target: SpAbp1-D1
Summary of the method: as §1

SpBbc1 = target: SpBbc1
Summary of the method: as §1

SpBzz1-D1 = target: SpBzz1-D1
Summary of the method: as §1

B1: unnamed (peptide)
chain: TKFRISLGLPVGAIM
SpBzz1-D2
  SPOT peptide array binding signal intensity: 5
SpCyk3
  SPOT peptide array binding signal intensity: 55
SpHof1
  SPOT peptide array binding signal intensity: 183
SpHof1-2
  SPOT peptide array binding signal intensity: 78.2
SpHof1-3
  SPOT peptide array binding signal intensity: 760
SpHse1
  SPOT peptide array binding signal intensity: 664
SpLsb1
  SPOT peptide array binding signal intensity: 35.5
SpLsb4
  SPOT peptide array binding signal intensity: 100
SpMyo1
  SPOT peptide array binding signal intensity: 20.5
SpNbp2
  SPOT peptide array binding signal intensity: 1390
SpPex13
  SPOT peptide array binding signal intensity: 239
SpRvs167
  SPOT peptide array binding signal intensity: 39.2
SpSla1-D1-D2
  SPOT peptide array binding signal intensity: 6
SpSla1-D3
  SPOT peptide array binding signal intensity: 51.5

B2: unnamed (peptide)
chain: NVLRKILEIPLHSFS
AgAbp1
  SPOT peptide array binding signal intensity: 4
AgBbc1
  SPOT peptide array binding signal intensity: ≤ 0
AgBem1-D1
  SPOT peptide array binding signal intensity: ≤ 0
AgBzz1-D1
  SPOT peptide array binding signal intensity: 5.5
AgBzz1-D2
  SPOT peptide array binding signal intensity: 24.5
AgCyk3
  SPOT peptide array binding signal intensity: ≤ 0
AgFus1
  SPOT peptide array binding signal intensity: 29.5
AgHof1
  SPOT peptide array binding signal intensity: ≤ 0
AgHse1
  SPOT peptide array binding signal intensity: 2570
AgLsb1
  SPOT peptide array binding signal intensity: 2
AgLsb4
  SPOT peptide array binding signal intensity: 16
AgMyo5
  SPOT peptide array binding signal intensity: ≤ 0
AgNbp2
  SPOT peptide array binding signal intensity: ≤ 0
AgRvs167
  SPOT peptide array binding signal intensity: 1
AgSho1
  SPOT peptide array binding signal intensity: ≤ 0
AgSla1-D1-D2
  SPOT peptide array binding signal intensity: ≤ 0
AgSla1-D3
  SPOT peptide array binding signal intensity: 2
CaAbp1-D1
  SPOT peptide array binding signal intensity: ≤ 0
CaAbp1-D2
  SPOT peptide array binding signal intensity: ≤ 0
CaBbc1
  SPOT peptide array binding signal intensity: ≤ 0
CaBem1-D1
  SPOT peptide array binding signal intensity: ≤ 0
CaBzz1-D1
  SPOT peptide array binding signal intensity: ≤ 0
CaBzz1-D2
  SPOT peptide array binding signal intensity: ≤ 0
CaCyk3
  SPOT peptide array binding signal intensity: ≤ 0
CaFus1
  SPOT peptide array binding signal intensity: 1150
CaHof1
  SPOT peptide array binding signal intensity: ≤ 0
CaHse1
  SPOT peptide array binding signal intensity: 7
CaLsb1
  SPOT peptide array binding signal intensity: 6
CaLsb4
  SPOT peptide array binding signal intensity: ≤ 0
CaMyo5
  SPOT peptide array binding signal intensity: ≤ 0

B3: unnamed (peptide)
chain: LKQRFFLMFPKSIIW
AgAbp1
  SPOT peptide array binding signal intensity: 4
AgBbc1
  SPOT peptide array binding signal intensity: 6
AgBem1-D1
  SPOT peptide array binding signal intensity: 102
AgBzz1-D1
  SPOT peptide array binding signal intensity: 49.5
AgBzz1-D2
  SPOT peptide array binding signal intensity: 44
AgCyk3
  SPOT peptide array binding signal intensity: 1.5
AgFus1
  SPOT peptide array binding signal intensity: 742
AgHof1
  SPOT peptide array binding signal intensity: 81.5
AgHse1
  SPOT peptide array binding signal intensity: 1020
AgLsb1
  SPOT peptide array binding signal intensity: 0.5
AgLsb4
  SPOT peptide array binding signal intensity: 42.5
AgMyo5
  SPOT peptide array binding signal intensity: 0.5
AgNbp2
  SPOT peptide array binding signal intensity: 146
AgRvs167
  SPOT peptide array binding signal intensity: 3.67
AgSho1
  SPOT peptide array binding signal intensity: 102
AgSla1-D1-D2
  SPOT peptide array binding signal intensity: 141
AgSla1-D3
  SPOT peptide array binding signal intensity: 21
CaAbp1-D1
  SPOT peptide array binding signal intensity: 295
CaAbp1-D2
  SPOT peptide array binding signal intensity: 65.5
CaBbc1
  SPOT peptide array binding signal intensity: 17.8
CaBem1-D1
  SPOT peptide array binding signal intensity: 33.5
CaBzz1-D1
  SPOT peptide array binding signal intensity: 104
CaBzz1-D2
  SPOT peptide array binding signal intensity: 48.5
CaCyk3
  SPOT peptide array binding signal intensity: 5
CaFus1
  SPOT peptide array binding signal intensity: 4200
CaHof1
  SPOT peptide array binding signal intensity: 0.5
CaHse1
  SPOT peptide array binding signal intensity: 121
CaLsb1
  SPOT peptide array binding signal intensity: 1.5
CaLsb4
  SPOT peptide array binding signal intensity: 42
CaMyo5
  SPOT peptide array binding signal intensity: 35
CaNbp2
  SPOT peptide array binding signal intensity: 676
CaRvs167
  SPOT peptide array binding signal intensity: 89.2
CaRvs167-3
  SPOT peptide array binding signal intensity: 520
CaSho1
  SPOT peptide array binding signal intensity: 484
CaSla1-D1-D2
  SPOT peptide array binding signal intensity: 84.5
CaSla1-D3
  SPOT peptide array binding signal intensity: 257
ScAbp1
  SPOT peptide array binding signal intensity: 48
ScBbc1
  SPOT peptide array binding signal intensity: 4.5
ScBem1-D1
  SPOT peptide array binding signal intensity: 69
ScBzz1-D1
  SPOT peptide array binding signal intensity: 42
ScBzz1-D2
  SPOT peptide array binding signal intensity: 150
ScCyk3
  SPOT peptide array binding signal intensity: 124
ScFus1
  SPOT peptide array binding signal intensity: 819
ScHof1
  SPOT peptide array binding signal intensity: 1.5
ScHse1
  SPOT peptide array binding signal intensity: 1580
ScLsb1
  SPOT peptide array binding signal intensity: 1
ScLsb2
  SPOT peptide array binding signal intensity: ≤ 0
ScLsb3
  SPOT peptide array binding signal intensity: 33
ScLsb4
  SPOT peptide array binding signal intensity: 14.5
ScMyo3
  SPOT peptide array binding signal intensity: ≤ 0
ScMyo5
  SPOT peptide array binding signal intensity: 4
ScNbp2
  SPOT peptide array binding signal intensity: 252
ScPex13
  SPOT peptide array binding signal intensity: 15.5
ScRvs167
  SPOT peptide array binding signal intensity: 14.5
ScSho1
  SPOT peptide array binding signal intensity: 1060
ScSla1-D1-D2
  SPOT peptide array binding signal intensity: 91.5
ScSla1-D3
  SPOT peptide array binding signal intensity: 132
SpAbp1-D1
  SPOT peptide array binding signal intensity: 69
SpBbc1
  SPOT peptide array binding signal intensity: ≤ 0
SpBzz1-D1
  SPOT peptide array binding signal intensity: 103
SpBzz1-D2
  SPOT peptide array binding signal intensity: 0.5
SpCyk3
  SPOT peptide array binding signal intensity: 9
SpHof1
  SPOT peptide array binding signal intensity: 236
SpHof1-2
  SPOT peptide array binding signal intensity: 36.5
SpHof1-3
  SPOT peptide array binding signal intensity: 748
SpHse1
  SPOT peptide array binding signal intensity: 972
SpLsb1
  SPOT peptide array binding signal intensity: ≤ 0
SpLsb4
  SPOT peptide array binding signal intensity: 38.5
SpMyo1
  SPOT peptide array binding signal intensity: 3.5
SpNbp2
  SPOT peptide array binding signal intensity: 515
SpPex13
  SPOT peptide array binding signal intensity: 86
SpRvs167
  SPOT peptide array binding signal intensity: 14.3
SpSla1-D1-D2
  SPOT peptide array binding signal intensity: ≤ 0
SpSla1-D3
  SPOT peptide array binding signal intensity: 39
